Laboratory results from PubChem BioAssay AID488932 (Broad Institute, 2010).
Measured potencies and affinities stand elsewhere. Activity calls are given as the source filed them.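 The calls were made as follows: active = growth signal falls, with fitted half-maximal dose at most ten times the top valid dose; inconclusive = flat curve with a partial drop, or a poorly fitting curve; inactive = the rest, including compounds that raise signal.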

test: Candida albicans growth inhibition, agent alone, dose response, counter-screen for reversing antifungal drug resistance, CaCi-2 strain, no fluconazole, dry powder, set 4 (AID 488932); settings: C. albicans CaCi-2 (fluconazole-resistant clinical isolate) growth, Alamar Blue, 48 h; series mostly up to 26 µM; activity change, negative = inhibition: at the top concentration

For `O=C(c1ccc(Cl)cc1)N1CCN(c2ccc(Cl)cc2)CC1`, which “activity change, negative = inhibition” value is on record?
Its value is -5.99% (inactive).

With `O=C(c1ccc(F)cc1)N1CCN(c2ccnc3cc(Cl)ccc23)CC1` as the compound, how does the “activity change, negative = inhibition” value read?
The value was 20.7% (inactive).

For `O=C(c1ccc(Cl)cc1)N1CCN(c2cccc(C(F)(F)F)n2)CC1`, which “activity change, negative = inhibition” value is on record?
The value was 20.3% (inactive).

With `O=C(c1ccc(Cl)cn1)N1CCN(c2ccnc3cc(Cl)ccc23)CC1` as the compound, how does the “activity change, negative = inhibition” value read?
Its value is 70.8% (inactive).

With `O=C(c1ccc(Cl)cc1)N1CCN(c2ncnc3ccccc23)CC1` as the compound, how does the “activity change, negative = inhibition” value read?
Its value is -21.6% (inactive).

With `Cc1cc(N2CCN(C(=O)c3ccc(Cl)cc3)CC2)c2ccc(F)cc2n1` as the compound, how does the “activity change, negative = inhibition” value read?
Its value is 28.9% (inactive).

With `O=C(Nc1ccc(Cl)cc1)N1CCN(c2ccnc3cc(Cl)ccc23)CC1` as the compound, how does the “activity change, negative = inhibition” value read?
The value was -46.6% (inactive).

Which “activity change, negative = inhibition” value does the source give for `O=C(c1ccc(Cl)cc1)N1CCN(c2ccnc3ccccc23)CC1` here?
The value was 35.2% (inactive).

For `CC1CN(c2ccnc3cc(Cl)ccc23)CCN1C(=O)c1ccc(Cl)cc1` (stereo not drawn), which “activity change, negative = inhibition” value is on record?
Its value is 36% (inactive).

For `CCCC(=O)N1CCN(c2ccnc3cc(Cl)ccc23)CC1`, which “activity change, negative = inhibition” value is on record?
Its value is 37% (inactive).

Which “activity change, negative = inhibition” value does the source give for `O=C(c1ccc(Cl)cc1)N1CCN(c2nc3ccccc3s2)CC1` here?
The value was 15% (inactive).

With `O=C(c1ccc(Cl)cc1)N1CCN(c2cc(C(F)(F)F)nc3ccccc23)CC1` as the compound, how does the “activity change, negative = inhibition” value read?
Its value is 33% (inactive).

With `O=C(c1ccc(Cl)cc1)N1CCN(c2ncccn2)CC1` as the compound, how does the “activity change, negative = inhibition” value read?
Its value is 15.2% (inactive).

Which “activity change, negative = inhibition” value does the source give for `COc1cccnc1N1CCN(C(=O)c2ccc(Cl)cc2)CC1` here?
Its value is 23.9% (inactive).

For `O=C(c1ccc(Cl)c(Cl)c1)N1CCN(c2ccnc3cc(Cl)ccc23)CC1`, which “activity change, negative = inhibition” value is on record?
The value was 19.6% (inactive).

For `COc1ccc2c(N3CCN(C(=O)c4ccc(Cl)cc4)CC3)ccnc2c1`, which “activity change, negative = inhibition” value is on record?
Its value is 13.6% (inactive).

For `O=C(c1ccccc1Cl)N1CCN(c2ccnc3cc(Cl)ccc23)CC1`, which “activity change, negative = inhibition” value is on record?
Its value is 20.5% (inactive).

Which “activity change, negative = inhibition” value does the source give for `COc1cccc2c(N3CCN(C(=O)c4ccc(Cl)cc4)CC3)cc(C)nc12` here?
Its value is 60.5% (inactive).
